# Screens deposited in PubChem by National Center for Advancing Translational Sciences (NCATS).
# AmpC detergent: AmpC beta-lactamase inhibition with detergent present. AmpC hydrolysis of nitrocefin, absorbance 480 nm, 0.01% Triton. Potency, µM (top dose mostly 114 µM), for inactives: at the highest dose activity change, negative = inhibition, actives largely listed as inhibitors. 370,000 compounds, 0.041% hits. AID 485294;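 note: 0% = no-compound wells and -100% = no-enzyme wells; nearly all actives have a fitted effect of over 25% in size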
# Target sequence (P00811 whole entry, looked up): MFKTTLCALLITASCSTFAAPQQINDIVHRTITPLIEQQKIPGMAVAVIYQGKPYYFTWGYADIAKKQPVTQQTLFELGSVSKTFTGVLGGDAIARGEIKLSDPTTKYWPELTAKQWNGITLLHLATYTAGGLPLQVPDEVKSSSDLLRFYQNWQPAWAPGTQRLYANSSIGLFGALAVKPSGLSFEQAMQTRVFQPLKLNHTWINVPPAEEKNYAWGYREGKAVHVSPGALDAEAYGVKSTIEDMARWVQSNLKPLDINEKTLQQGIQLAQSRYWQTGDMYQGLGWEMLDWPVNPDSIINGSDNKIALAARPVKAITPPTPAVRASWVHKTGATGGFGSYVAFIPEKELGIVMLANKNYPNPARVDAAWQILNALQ
#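 20 mM phosphate pH 7.0 + 0.01% (detergent screen) or 0.0001% Triton X-100; 5.3 nM AmpC reagent; cpd preinc 15 min RT; nitrocefin (800 uM stock) to start; A480 q20 s × 4 min; Activity was normalised to no-enzyme and no-compound control wells.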
# AmpC no deterg: blocks E. coli AmpC beta-lactamase in detergent-free assay; P00811; AmpC nitrocefin hydrolysis, absorbance 480 nm, 0.0001% Triton; Potency, µM (highest dose often 57.1 µM), for the others: at the top dose activity change, negative = inhibition, hits mostly inhibitors; 330,000 compounds, 0.52% hits; AID 485341;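 note: plate controls were no compound for no effect and no enzyme for full effect; nearly all actives have a fitted effect of over 20% in size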
#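 AmpC (5.3 nM in the dispensed reagent) in 20 mM phosphate pH 7.0 with 0.01% (detergent screen) or 0.0001% Triton X-100 was preincubated with compounds for 15 min at room temperature. Nitrocefin was then added from an 800 uM solution, and hydrolysis was followed at 480 nm.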
# Pf growth 48h: inhibits P. falciparum growth in the first generation, 48 h | P. falciparum luciferase growth in erythrocytes, 48 h | Potency, µM (series often up to 28.7 µM), without a hit: top-dose activity change, negative = inhibition, hits mostly inhibitors | 310,000 compounds, 5.9% hits | AID 504832; note: % is set by controls: 0 for no effect and ±100 for the full control effect
#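 Here the parasites carry a stable luciferase gene and grow inside erythrocytes in Albumax-based RPMI medium with compound for one erythrocytic cycle. Activity is scored as loss of luminescent signal.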
# Sm TGR inh: inhibitors of Schistosoma mansoni thioredoxin glutathione reductase; Potency, µM (top dose mostly 114 µM), for the others: at the highest dose activity change, negative = inhibition, most hits filed as inhibitors; AID 485364; 360,000 compounds, 3% hits; Q962Y6; purified TGR, DTNB reduction, TNB absorbance 405 nm; note: % is set by controls: 0 for no effect and ±100 for the full control effect; nearly all actives have a fitted effect of over 60% in size
#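 First, TGR (20 nM dispensed) and NADPH were mixed with compound. Second, a 15 min room-temperature incubation followed. Third, further NADPH and then DTNB were added to start the reaction. Finally, TNB absorbance was monitored kinetically.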
# Pf growth 96h: P. falciparum growth inhibition at 96 hours; P. falciparum luciferase reporter growth, 96 h; Potency, µM (series often up to 28.7 µM), without a hit: at the highest dose activity change, negative = inhibition, usual class: inhibitors; 320,000 compounds, 6.9% hits; AID 504834; note: % is set by controls: 0 for no effect and ±100 for the full control effect
#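 Plates of compound plus infected erythrocytes (2% hematocrit, 0.05% parasitemia final) incubate 96 hours, 37 C, 5% CO2. Detection reagent added; reduced luminescence from the parasites' luciferase reporter flags inhibition.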
# SARS PLpro yeast: blocks SARS-CoV papain-like protease in a yeast assay; S. cerevisiae expressing SARS-CoV PLpro, growth rescue; Potency, µM (highest dose often 32.9 µM), without a hit: top-dose activity, positive = growth rescue, usual class: activators; 330,000 compounds, 0.19% hits; AID 485353; calls by dose curve; note: 0% is about no effect; nearly all actives have a fitted effect of over 55% in size
# * marks the source's active call; other numbers are inactive results; ? = inconclusive; / = no result given; ! = not active in a repeat. An excerpt weighted towards active compounds, which were near 12% of everything screened. Unless noted, calls come from the whole dose curve; as a rule, active = well fitted curve in the direction sought with a large enough effect; inconclusive = small, poorly fitted or top-dose-only effect, or another doubt; inactive = no such curve, though single readings can be large; an effect the other way counts as inactive or inconclusive. Potency is the fitted concentration of half-maximal effect.
SMILES,AmpC detergent,AmpC no deterg,Pf growth 48h,Sm TGR inh,Pf growth 96h,SARS PLpro yeast
Cc1cccc(N(CC(=O)NCc2ccc3c(c2)OCO3)C(=O)CCC(=O)Nc2ccccn2)c1C,?,37.8%,5.86µM*,-3.2%,/,16.0%
CCN1/C(=C/c2cccc[n+]2C)Sc2ccc(OC)cc21,-5.8%,13.3%,1.04µM*,0.7%,-27.5%,-4.7%
COc1ccccc1CNS(=O)(=O)c1cnc(N)nc1,4.1%,/,/,0.3%,/,/
O=C(/C=C/c1ccc(Cl)cc1)Nc1nc(-c2cccs2)ns1,-0.9%,/,/,-3.9%,/,/
COc1ccc(CN(CC2CCCO2)S(=O)(=O)c2ccc(-n3cnnn3)c(OC)c2)cc1 (configuration not stated),-0.7%,118.4%,-13.7%,12.6%,-1.1%,-0.6%
COc1ccc(-c2nc3ccccc3c(=O)n2NC(=S)N(C)C)cc1,-8.8%,-21.0%,-2.8%,1.4%,62.3%,-14.7%
O=C(O)Cn1cc(C(=S)N2CCCCC2)c2ccccc21,-14.1%,-20.2%,-0.8%,-0.1%,8.28µM*,0.3%
CCC(c1nnnn1C(C)(C)CC)N(CCCO)Cc1cc2cc(C)cc(C)c2[nH]c1=O (configuration not stated),-10.8%,129.0%,8.28µM*,?,10.4µM*,2.6%
COC(=O)c1cccc(C23CC4(C2)[C@H](CN(C)[C@@H]4c2ccccc2)C3c2ccc(C(F)(F)F)cc2)c1 (some centres not stated),-7.6%,8.7%,9.28µM*,-23.0%,?,-3.1%
Cn1nnnc1SCC(=O)NCc1ccccc1,-0.7%,-14.0%,40.7%,-16.2%,8.8%,8.7%
COC(=O)c1sc2cccc(F)c2c1S(=O)(=O)N1CCN(c2cccc(OC)c2)CC1,4.0%,/,/,5.4%,/,/
COc1ccc(N2CCN(C(=O)C(=O)c3cn(CC(=O)N4CCOCC4)c4ccccc34)CC2)cc1,-0.9%,177.8%,10.5%,-13.3%,0.3%,1.0%
CCCc1ccc2oc(C(=O)N(Cc3ccncc3)CC3CCCO3)c(C)c2c1 (configuration not stated),-3.9%,180.3%,9.28µM*,-16.1%,17.5%,-12.9%
N#CC1=C2SCN(c3ccccc3)CN2C(=O)CC1c1c(Cl)cccc1Cl (configuration not stated),-17.0%,28.2µM*,/,0.0%,0.9%,3.2%
COc1ccccc1N1C(=N)S/C(=C\c2ccc(-c3ccccc3C(=O)O)o2)C1=O,?,-21.2%,-5.8%,20µM*,1.5%,14.5%
O=C1C(=O)c2ccccc2C(O)=C1C1CCC(c2ccc(Cl)cc2)CC1 (configuration not stated),-0.3%,-13.7%,0.0006µM*!,0.1%,0.0005µM*,/
Cc1ccc(C(=O)Nc2ccccc2)cc1S(=O)(=O)Nc1ccccc1,4.2%,/,/,-1.3%,/,/
COc1cccc(/C=C/C(=O)c2ccc3c(c2)OCCO3)c1OC,?,-23.7%,74.8%,6.6%,0.0%,-8.2%
CCOC(=O)c1c(NC(=O)c2ccc(C)cc2)sc2c1CC(C)(C)NC2(C)C,7.8%,-13.8%,34.4%,10.6%,39.5%,0.6%
Cc1nnc(N/N=C/c2cccc(OCc3ccc(Cl)c(Cl)c3)c2)n1N,-15.6%,78.0%,13.1µM*,0.3%,?,-25.8%
CCc1cccc2c(C#N)cn(CC(=O)NCCOC)c12,-21.9%,-6.9%,10.4µM*,3.9%,-21.0%,-0.4%
NCCCn1c(C(=O)c2ccc(Cl)cc2)c2ccc([N+](=O)[O-])cc2[n+]1[O-],-10.3%,-2.5%,?,?,?,3.0%
CC(=O)c1cccc(OCc2cc(C(=O)NC3CCN(Cc4ccccc4)CC3)no2)c1,-7.7%,62.2%,-29.6%,-15.5%,11.7µM*,1.0%
CN(C)S(=O)(=O)c1cc(NC2CC(=O)N(c3ccc(F)cc3)C2=O)ccc1Cl (configuration not stated),-12.1%,-44.1%,-11.2%,25.1µM*,31.2%,-1.4%
O=[N+]([O-])c1cccc(S(=O)(=O)NCCc2cccs2)c1,-5.2%,-28.8%,17.4%,-16.2%,10.4µM*,0.5%
SMILES,AmpC detergent,AmpC no deterg,Pf growth 48h,Sm TGR inh,Pf growth 96h,SARS PLpro yeast
COc1ccc(/C=N\NC(=O)COc2ccccc2)c(C(=O)O)c1OC,2.0%,-22.3%,6.3%,-0.6%,-21.5%,?
COc1ccccc1NC(=O)CSc1nc2ccccc2c(=O)n1CCNC(C)=O,?,45.5%,?,9.2%,8.28µM*,0.0%
Cc1oc(C)c2c(=O)ccc3c(c12)OC(N)=C(C#N)C3c1ccccc1 (configuration not stated),-0.3%,?,?,28.2µM*,74.6%,-0.8%
Cc1ccc(/C=C/C(=O)O)cc1S(=O)(=O)N(CCO)CCO,8.9%,-2.5%,-11.7%,22.4µM*,9.28µM*,23.5%
CCOCCc1nn2c(=O)cc(COC(=O)Cc3ccccc3)nc2s1,-2.0%,/,/,-6.4%,/,/
O=c1[nH]c(C2CCCN(S(=O)(=O)c3ccc(F)cc3)C2)nc2c1nnn2Cc1ccc(F)cc1 (configuration not stated),-1.7%,-27.6%,?,-11.6%,14.3%,0.8%
Cc1ccc(/C=C/C(=O)Nc2ccc(Oc3ccccc3)cc2)o1,-8.9%,-56.5%,5.0%,17.8µM*,?,-69.0%
O=C(c1ccco1)N1CCN(C(c2ccc(F)cc2)c2nnnn2Cc2cccs2)CC1 (configuration not stated),?,54.8%,?,?,0.928µM*,0.3%
CCSc1cc(C)nc2c(-c3ccccc3)c(C)nn12,?,0.2%,/,5.4%,?,-5.8%
Cc1ccc2nc(SCC(=O)N3CCN(C(=O)c4ccco4)CC3)[nH]c2c1,4.3%,-7.6%,5.4%,5.9%,-17.8%,14.6%
CCc1ccc(OCC2c3cc(OC)c(OC)cc3CCN2C(=S)NCCOC)cc1 (configuration not stated),?,161.3%,?,6.6%,10.4µM*,-18.1%
Cc1ccccc1NC(=O)N1C2CCCC1CC(NC(=O)C(C)(C)C)C2 (configuration not stated),-25.7%,25.8%,0.3%,1.2%,11.7µM*,4.9%
Cc1ccc2nc(COc3cccc(NC(=O)COc4ccccc4F)c3)cc(=O)n2c1,14.7%,/,/,-1.1%,/,/
